# Laboratory results as given in PubChem BioAssay (NCI).
# The panel holds about 83,000 compounds, 20% with a hit somewhere; the sample as a whole holds those more often.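 Negative percent growth values reflect cell death: -40 means 40% of the cells present at the start died, and -100 means all died.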 Unmarked numbers belong to inactive results. Calls of active or inactive are those of the source. The calls were made as follows: active = growth percent below 10; inactive = the rest.
# Legend:
# Assay in all cases: NCI-60 one-dose screen, 48 h (100 = growth as untreated, 0 = no growth, -100 = all killed)
# Details in all cases: 10 µM unless noted
# T-47D breast = test system: T-47D breast
# BT-549 breast = test system: BT-549 breast
# MDA-MB-435 melanoma = test system: MDA-MB-435 melanoma
# SW-620 colon = test system: SW-620 colon
# MCF7 breast = test system: MCF7 breast
# HCT-116 colon = test system: HCT-116 colon
# HCC-2998 colon = test system: HCC-2998 colon
# KM12 colon = test system: KM12 colon
SMILES,growth (T-47D breast),growth (BT-549 breast),growth (MDA-MB-435 melanoma),growth (SW-620 colon),growth (MCF7 breast),growth (HCT-116 colon),growth (HCC-2998 colon),growth (KM12 colon)
CS(=O)(=O)c1ccc(/C(=N/N=C(N)N)c2ccc(Cl)cc2)cc1,89%,85%,8.68% (active),74.6%,32.8%,73.8%,91.2%,72%
COc1ccc(-c2c(C(N)=O)c(N)n(Cc3nc4ccccc4[nH]3)c(=O)c2C#N)c(OC)c1,89.6%,105%,109%,105%,76.5%,104%,110%,99.8%
OCC(Nc1ncnc2ccc(-c3cnc4cnccn34)cc12)c1ccccc1 (stereo not drawn),28.4%,76.2%,90%,105%,60.9%,79.3%,82.9%,80.9%
N/C(=N\C(N)=N\c1nc2ccccc2s1)c1ccc(Cl)cc1,68.3%,94.4%,96.3%,103%,69.3%,74.7%,102%,68.4%
C#C[C@]1(O)CC[C@H]2[C@@H]3CC=C4c5sc(Nc6ncccc6C)nc5CC[C@]4(C)[C@H]3CC[C@@]21C,29.2%,-1.46% (active),-39.3% (active),-40.9% (active),-48.8% (active),7.15% (active),28.8%,3.23% (active)
Cc1ccc2c(n1)C(=O)C(Cl)=C(Nc1cccc(C(=O)OC(C)(C)C)c1)C2=O,59.1%,102%,97.9%,64.3%,53.3%,14%,113%,99.2%
O=C(Nc1ccc(Cl)c(C(F)(F)F)c1)Nc1ccc2oc(=O)ccc2c1,8.73% (active),78.7%,50.3%,37.3%,11.9%,15.7%,29.2%,19.6%
O=C(Nc1cc(C(F)(F)F)cc(C(F)(F)F)c1)Nc1ccc2oc(=O)ccc2c1,4.8% (active),10%,3.64% (active),19.4%,3.81% (active),2.09% (active),11.2%,9.67% (active)
COc1ccc(N2CCN(C3=C(Cl)C(=O)c4ncccc4C3=O)CC2)cc1,-53.3% (active),111%,-59.9% (active),-4.75% (active),-27.6% (active),-59.7% (active),107%,95.7%
CC(Nc1c(C#N)cnc2ccc(-c3cncc(-c4n[nH]c(=O)o4)c3)cc12)c1ccccc1 (stereo not drawn),13.1%,-20.1% (active),24%,18.7%,8.39% (active),0.0701% (active),25.8%,17.1%
O=C(CCCCCCNC(=O)C(O)(O)C(F)(F)F)Nc1ncc(-c2ccccc2)s1,8.47% (active),-9.98% (active),0.873% (active),0.575% (active),11.7%,2.27% (active),-46.1% (active),-28.7% (active)
COC(=O)N1CCN(CCNCc2ccc(NC(=O)c3ccc(C)c(C#Cc4cnc5cccnn45)c3)cc2C(F)(F)F)CC1,34%,24.1%,-21.8% (active),14.6%,-6.54% (active),4.9% (active),14.4%,4.91% (active)
CC1(C)CC[C@]23CC[C@]4(C)[C@H](CC[C@@H]5[C@@]6(C)CC[C@H](N)C(C)(C)[C@@H]6CC[C@]54C)[C@H]2[C@H]1OC3,88.1%,88.9%,90.6%,-44.3% (active),-8.5% (active),-82.7% (active),-15.9% (active),18%
C#C[C@]1(O)CC[C@H]2[C@@H]3CC=C4c5sc(Nc6cccc(F)c6)nc5CC[C@]4(C)[C@H]3CC[C@@]21C,29.9%,19.4%,29.9%,8.9% (active),0.863% (active),2.09% (active),42%,13.7%
O=c1c2cc(-c3ccc(F)cc3F)ccc2n(Nc2ccccc2)c(=O)n1-c1cccc(C(F)(F)F)c1,8.44% (active),3.91% (active),5.62% (active),16%,4.02% (active),7.14% (active),14.7%,11.4%
NC(=S)n1c(=O)n(-c2cccc(C(F)(F)F)c2)c(=O)c2cc(-c3ccc(F)cc3F)ccc21,-12.9% (active),-7.8% (active),2.32% (active),15%,1.71% (active),3.05% (active),20.1%,6.48% (active)

SMILES,growth (T-47D breast),growth (BT-549 breast),growth (MDA-MB-435 melanoma),growth (SW-620 colon),growth (MCF7 breast),growth (HCT-116 colon),growth (HCC-2998 colon),growth (KM12 colon)
CCc1cc2c(cc1Cl)nc1c(=O)[nH]c(=O)nc-1n2CCOCC(C)(C)C,80.7%,95%,33.5%,89.5%,58.2%,73.3%,84.1%,76.5%
Brc1cc(-c2cc(-c3ccc4c(c3)OCCO4)[nH]n2)cs1,38.5%,66%,-26.8% (active),36.7%,14.7%,41.5%,62.1%,27.7%
C#CCN(C)CCCOc1ccc(NCc2ccc(/C=C/C(=O)NO)cc2)cc1Cl,1.04% (active),18.8%,-25.3% (active),10.1%,10.4%,9.47% (active),-43.2% (active),5.72% (active)
O=[N+]([O-])c1ccc(NC(=S)NNC(=S)Nc2ccc(Br)cc2)cc1,73.3%,103%,99%,91.1%,70.1%,90.6%,53.7%,55.4%
COc1ccc(C2C(C#N)=C(/N=C/c3ccc(Cl)cc3)Oc3c2sc2c(C)cccc32)cc1 (stereo not drawn),17.9%,49.5%,-23.5% (active),31.2%,21.5%,13.4%,16.7%,23.1%
CN(C)c1ccc(-c2cc(-c3c[nH]c4ccccc34)nc(N)c2C#N)cc1,39.9%,27.8%,13.6%,21.4%,28%,14.5%,49.7%,18.2%
Brc1ccc(-c2cc(-c3ccc4c(c3)OC=CO4)n[nH]2)s1,48.5%,91.3%,15.3%,79.1%,20.7%,91.5%,84.5%,58.6%
O=C(CSc1nnc(-c2cccs2)n1-c1ccccc1)Nc1ccccc1F,88.9%,89.2%,3.39% (active),69.3%,58.9%,83.7%,91.6%,61.5%
C/C(=N/N)c1nnn(-c2ccc(Br)cc2)c1C,102%,102%,102%,105%,77.6%,103%,107%,99.4%
COc1ccc(CC(C)=C(c2ccc(OCCN3CCCC3)cc2)c2ccc(OCCN3CCCC3)cc2)cc1,-49.9% (active),-69.5% (active),-76.4% (active),-53% (active),-80% (active),-17.6% (active),-80.3% (active),-95.3% (active)
COc1ccc2c(c1)c(-c1nnc(N)nc1-c1c[nH]c3ccc(F)cc13)cn2C,46.5%,53.5%,3.37% (active),25.7%,18.9%,21.4%,74.6%,22.9%
Oc1ccc(-c2nc3ccc(/C(=N\N=C\c4ccc(Cl)cc4)c4ccccc4)cc3[nH]2)cc1,79.9%,94.3%,84.4%,88.5%,53.1%,82.6%,91.9%,74%
O=C(/C=C/c1cccc(F)c1)c1cccc(OCCCCOc2cccc(C(=O)/C=C/c3cccc(F)c3)c2)c1,105%,124%,103%,98.1%,54.6%,72.8%,114%,110%
COCCOc1ccc2ncc(C#Cc3cncc(C(=O)Nc4ccc(CN5CCN(C)CC5)c(C(F)(F)F)c4)c3)n2n1,59.6%,0.139% (active),11.5%,-34% (active),-59.8% (active),-86.7% (active),33.6%,0.84% (active)
O=C(CCCCCCNC(=O)C(O)(O)C(F)(F)F)Nc1nc2ccccc2s1,12.1%,13%,4.88% (active),4.75% (active),9.8% (active),2.81% (active),-39.8% (active),7.52% (active)
